Shown are actives, neighbours in structure and some others; about 2.4% of the full set was active somewhere.
D2 ag-1: agonists of human D2 dopamine receptor. P14416. HEK293 T-REx D2 cells, calcium flux agonist mode. activation, % at 2 µM. hit rate 0.53% among 340,000;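 active = activation over 3 SD above normal in the single-dose calcium agonist read, cut at about 30% in these data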; note: 0% is about no effect
Target sequence (P14416 whole entry, looked up): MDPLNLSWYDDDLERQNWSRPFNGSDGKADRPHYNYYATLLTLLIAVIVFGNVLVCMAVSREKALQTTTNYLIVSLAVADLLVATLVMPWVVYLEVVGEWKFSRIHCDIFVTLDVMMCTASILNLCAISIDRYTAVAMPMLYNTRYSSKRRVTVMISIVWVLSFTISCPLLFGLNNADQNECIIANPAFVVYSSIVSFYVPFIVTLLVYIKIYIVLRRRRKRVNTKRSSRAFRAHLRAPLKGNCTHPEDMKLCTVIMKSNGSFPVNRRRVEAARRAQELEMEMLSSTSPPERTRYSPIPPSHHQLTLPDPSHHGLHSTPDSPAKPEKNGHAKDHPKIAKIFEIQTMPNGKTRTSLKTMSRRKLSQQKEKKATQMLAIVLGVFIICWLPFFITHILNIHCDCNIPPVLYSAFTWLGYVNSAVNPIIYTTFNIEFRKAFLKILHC
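In this primary screen, compounds producing a positive calcium signal within 180 s of addition to tetracycline-induced, force-coupled HEK293 Trex D2 cells are flagged; cells are dye-loaded with a no-wash calcium kit beforehand.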
D2 PAM-1: positively modulates the human D2 dopamine receptor allosterically. hit rate 0.34% among 340,000. P14416. AID 485347. HEK293 T-REx D2, calcium flux, EC20 dopamine potentiation. potentiation, % at 10 µM;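 active = potentiation over 3 SD above the plate norm, cut at about 30% in these data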; note: 0% is about no effect
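Tetracycline-induced HEK293 T-REx cells force-coupled to calcium signalling expressed D2; compounds were pin-added after a 10 s baseline, read kinetically 180 s, then an EC20 dopamine challenge followed with a further 180 s calcium read.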
D2 PAM-2: positive allosteric modulators of human D2 dopamine receptor; potentiation, % (concentration not given with the values); AID 624464; DiscoveRx D2 beta-arrestin cells, luminescence, 90 min; 100% = 57 uM dopamine signal; P14416; hit rate 0.23% among 360,000; in the data active = potentiation above about 50%; inconclusive = mostly about 30% to 49%
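PathHunter D2 cells, attached overnight at 37 deg C, received compound in DMSO plus dopamine at EC20 (50 nM final) for 90 min at 37 deg C. Beta-arrestin recruitment was read as luminescence after 1 h with detection reagent at ambient temperature.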
D2 antagonist: D2 dopamine receptor (human) antagonism; P14416; HEK293 TREx D2 cells, calcium flux, dopamine EC80; inhibition, % at 10 µM; hit rate 2% among 340,000; AID 485344; in the data active = inhibition above about 30%; inactive = below that, where a call was filed; note: 0% is about no effect
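In this primary screen, negative modulation is detected by tracking calcium flux after an EC80 dopamine challenge in inducible HEK293 T-REx D2 cells preexposed to test compound for 180 s.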
D2 ag-2: human D2 receptor agonism in beta-arrestin assay; DiscoveRx PathHunter D2 beta-arrestin, luminescence, 90 min; 100% = 57 uM dopamine signal; hit rate 0.084% among 360,000; P14416; AID 624465; activation, % (no concentration beside the values); in the data active = activation above about 40%; inconclusive = between about 15% and that limit
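DiscoveRx PathHunter D2 beta-arrestin cells (2,100/well) attached overnight, then compound-stimulated 90 min at 37 C in HBSS/10 mM HEPES/0.1% Tween-20 buffer; beta-galactosidase complementation read by luminescence after 1 h at ambient temperature. Dopamine 57 uM final (EC100) as control.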
The depositor's hits bear a star; ? = inconclusive; . = not tested or not shown.

SMILES	D2 ag-1	D2 PAM-1	D2 PAM-2	D2 antagonist	D2 ag-2
Cn1c(=O)c2ccccc2n(CC(=O)NCCC2=CCCCC2)c1=O	0	-10	-3	41*	2
COc1cccc(C(=O)NC2CCCC2)c1	0	0	-9	-1	6
COC(=O)/C=C1\SC(=Nc2ccc(Cl)c(Cl)c2)NC1=O	1	.	-3	-1	6
Cc1nc(NS(=O)(=O)c2ccccc2)sc1NC(=O)Nc1ccccc1	-1	-11	1	55*	?
Cn1c(=O)c2c(nc(N3CCCCC3)n2C)n(C)c1=O	-1	30*	4	-10	1
Cc1cccc(N(CC(=O)NC2CCCC2)C(=O)CS(=O)CC(=O)Nc2ccc3c(c2)OCO3)c1 (centres undefined)	0	-14	-8	32*	-3
O=C(Nc1ccccc1)/C(=C\c1ccc2c(c1)OCO2)NC(=O)c1ccco1	-1	-8	-2	30*	0
CCCCCCc1cc2cc(S(=O)(=O)c3ccc(Cl)cc3)c(=O)oc2cc1O	.	-6	3	.	2
O=C(CSc1nc2ccccc2s1)N1CCOCC1	1	15	4	-19	-1
O=C(c1cc(-c2ccccc2)on1)N1CCN(c2ccccc2)CC1	0	4	-7	4	5
COc1ccc(COc2ccsc2C(=O)Nc2ccc(Cl)cc2)cc1	1	16	-10	40*	-1
CCOc1ccc(CNC(=O)CN2C(=O)C3CCCCN3c3ccc(C(=O)N4CCCC4)cc32)cc1 (centres undefined)	-2	-11	.	.	.
CCN(CC)CCNC(=O)C(=O)NCC1OCCN1S(=O)(=O)c1ccc([N+](=O)[O-])cc1 (centres undefined)	2	-12	50*	-2	9
O=S(=O)(c1ccc(-c2csc(-c3cccnc3)n2)cc1)N1CCCCC1	1	-4	16	37*	4
O=C(C1CCN(S(=O)(=O)Cc2ccccc2)CC1)N1CCN(c2cccc(C(F)(F)F)c2)CC1	0	5	.	.	.
Cc1cc(Cl)ccc1OCC(=O)N(Cc1ccco1)Cc1ccccc1F	0	12	.	.	.
COc1cccc(C(=O)NNC(=O)c2ccccc2)c1	0	6	-3	2	2
Cc1nc2ccccc2n1CCC(=O)O	0	-1	21	6	0
CCOc1ccc(N2CC(C(=O)N3CCCc4ccccc43)CC2=O)cc1 (centres undefined)	-3	.	2	56*	0
Cc1ccc(Cn2cc(S(=O)(=O)c3ccc(C(C)C)cc3)c(=O)c3cc4c(cc32)OCO4)cc1	0	8	5	36*	-3
Cc1ccccc1NC(=O)CSc1nc2nccnc2c(=O)n1CCc1c[nH]c2ccccc12	1	-1	.	.	.
COC(=O)c1ccc(NC(=O)CN2CCN(CCO)CC2)cc1	0	-11	-1	33*	0
CC(=O)Nc1ccc(OCC(O)CN2CCN(S(=O)(=O)c3ccc(NC(C)=O)cc3)CC2)cc1 (centres undefined)	-1	-6	-3	12	-2
O=C(O)c1ccc2nc3c(nc2c1)-c1ccccc1C3=O	1	8	-17	34*	-5
Cc1ccc(-c2cc(C(=O)O)c3ccccc3n2)s1	0	-8	-13	34*	-3
SMILES	D2 ag-1	D2 PAM-1	D2 PAM-2	D2 antagonist	D2 ag-2
CN(CC(=O)NCc1ccc(Cl)cc1)S(=O)(=O)c1ccc2c(c1)c(=O)n(C)c(=O)n2C	-1	6	.	.	.
Cc1cc(C)c(S(=O)(=O)N2CCN(C(=O)N(C)C)CC2)c(C)c1	0	32*	-6	-5	-1
COc1cc(NC(=O)CCc2c(C)nn(-c3ccc4nnc(C)n4n3)c2C)cc(OC)c1OC	1	-2	.	.	.
c1coc(CNC2CCCCCCC2)c1	0	1	21	-5	-2
Cc1ccc(CSc2ncc(Cl)c(C(=O)NCCc3ccc(S(N)(=O)=O)cc3)n2)cc1	-1	11	.	.	.
CCOc1ccccc1/C=N/NC(=O)C[n+]1ccccc1	-1	-16	-19	33*	-5
Cc1ccc(C(=O)CN(C(=O)c2ccc(Cl)cc2)N2C(=O)CCC2=O)cc1	-1	-21	-49	31*	-5
CCn1c(=O)cc(SCC(=O)NCCCN2CCC(C)CC2)c2ccccc21	0	-18	-8	-1	1
Cc1cc2c(n1-c1ccc(C(=O)NCCc3ccc(Cl)cc3)cc1)CCC(C)C2 (centres undefined)	0	-6	.	.	.
CCOC(=O)c1[nH]ncc1CN1CCCC(C(=O)c2ccc(OC)c(OC)c2)C1 (centres undefined)	.	.	-9	.	1
CC1Cc2ccccc2N1C(=O)C12CCC(C)(C(=O)C1)C2(C)C (centres undefined)	1	.	-15	32*	0
O=C(c1cccs1)N(Cc1ccco1)Cc1cc2ccccc2[nH]c1=O	1	-22	-4	60*	-2
CC(=O)NCCn1c(SCc2ccc(C)cc2)nc2ccccc2c1=O	0	-1	7	-4	-2
CCOC(=O)C1=C(CNCCc2ccc(Cl)cc2)NC(=O)NC1c1ccc2c(c1)OCO2 (centres undefined)	-1	31*	22	4	-4
CCCCOc1ccc(Cn2c(=O)sc3ccccc32)cc1	1	-9	.	.	.
COc1cccc(N2CCN(Cc3ncc(-c4ccccc4)o3)CC2)c1	-1	-28	-17	48*	-1
Oc1ccc(C2=NN(c3ccccc3)C(c3ccc(F)cc3)C2)cc1 (centres undefined)	1	4	0	33*	5
C(=N\N1CCOCC1)/c1nc(-c2ccccc2)n2ccccc12	1	1	-2	43*	2
Cc1ccccc1CN(C)CC(=O)Nc1ccccc1Oc1ccccc1	3	15	-8	43*	-9
CN1CCN(Cc2cc(=O)oc3ccc(Cl)cc23)CC1	1	-6	-15	45*	-4
O=C(CNc1ccccc1)N/N=C/c1ccc2c(c1)OCCO2	0	-3	6	0	2
CS(=O)(=O)N1CCCC(C(=O)NCCCN2CCC(Cc3ccccc3)CC2)C1 (centres undefined)	1	-30	-24	46*	-1
CN1CCN(/C=N/C2=C(C#N)C(c3ccccc3)C3=C(CC(C)(C)CC3=O)O2)CC1 (centres undefined)	0	36*	-18	7	-1
CCOC(=O)c1cc2c(=O)n3ccccc3nc2n(Cc2ccco2)c1=NC(=O)c1cccc(F)c1	.	6	.	.	.
COc1cccc(CNC(=O)c2cc3c(=O)n(Cc4cccnc4)ccc3nc2C)c1	-1	-4	.	.	.
COCc1c(C(=O)NC2CCCCCC2)oc2ccccc12	31*	-27	10	10	?
CC(=O)N1CCN(C(=O)c2ccc(Cl)c(S(=O)(=O)N3CCCCCC3)c2)CC1	1	7	-6	32*	1

Compound activity from PubChem.
